Compound activity deposited in PubChem BioAssay by Broad Institute.
EWS-Fli inh: EWS/Fli transcriptional activity inhibition. A673 NR0B1-luciferase reporter, viability-normalised. inhibition, % at 12.6 µM. 350,000 compounds, 0.67% hits;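 active means mean inhibition of at least 50% after viability correction, with every replicate also passing that limit; inconclusive means mean reaches 50% but only one of two replicates passes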;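 further: firefly luciferase signal divided by Alamar Blue viability fluorescence both relative to DMSO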
LGR2 inh: inhibitors of bursicon-induced Drosophila LGR2 receptor cAMP signaling; 380,000 compounds, 0.35% hits; AID 720647; HEK293 LGR2, CRE-luciferase, bursicon-stimulated, 4 h; inhibition, % at 9.99 µM;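 active means drop in luminescence signal, shown as inhibition above about 50% in the replicate tests, limit read from the data, passing the limit was not always enough; inconclusive means probably only some replicates passing the limit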;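 further: agonist challenge used bursicon conditioned medium at about half maximal strength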
PAX8 reporter: PAX8 transcriptional activity inhibition | RMG-I TPO-luciferase reporter, SteadyGlo, 24 h | inhibition, % at 12.6 µM | 360,000 compounds, 1.2% hits | AID 652154;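 active means mean replicate inhibition at least 60% with every replicate also reaching 60%; inconclusive means only one of the two criteria is met; inactive means mean below 60% and not all replicates reaching 60%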;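 further: luciferase light reporting Pax8 driven TPO promoter activity; plate controls were median of neutral control wells for no effect and mitoxantrone controls for full effect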
CFTR F508del cor: correctors of CFTR F508del function in bronchial epithelial cells. activity (quench increase), % at 7.58 µM. 350,000 compounds, 0.36% hits. CFBE cells, YFP halide quenching; stimulated with forskolin plus potentiator P3; % fluorescence drop versus neutral controls;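 active means mean added fluorescence quench of at least 8% versus neutral control, with both replicates also reaching 8%; inconclusive means only one of the mean or replicate conditions met; inactive means mean below 8% and not both replicates reaching 8%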;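 further: cells transiently co-express mutant CFTR-F508del with the halide-sensitive YFP; corrector assay measuring rescue of mutant channel to the surface after 24 h compound exposure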
An asterisk follows results filed as active; ? = inconclusive; . = no result given. In the library only some 1.8% were active in any assay of this set; here they are far more common.

SMILES	EWS-Fli inh	LGR2 inh	PAX8 reporter	CFTR F508del cor
C[C@@H]1CCCCO[C@H](CN(C)Cc2ccc(C(F)(F)F)cc2)[C@@H](C)CN([C@H](C)CO)C(=O)c2cc(NC(=O)Cc3ccccc3)ccc2O1	-25	1	-8	-3
COc1ccccc1-[n+]1c(C)cc(/C=C2\Sc3ccccc3N2C)cc1C	39	?	67*	-23
O=c1cc(N2CCc3ccccc3C2)[nH]c(=O)n1-c1ccc(Br)cc1	-4	-2	.	-2
CC12CCC3c4ccc(O)cc4CCC3C1CCC2=O (configuration not stated)	11	-4	15	9.4*
C[C@@H]1CCCCO[C@@H](CN(C)Cc2ccc(C(F)(F)F)cc2)[C@@H](C)CN([C@@H](C)CO)C(=O)c2cc(NC(=O)Cc3ccccc3)ccc2O1	-9	2	52	1
Cc1ccc(S(=O)(=O)N(C)C[C@H]2Oc3ccc(NC(=O)Cc4ccccc4)cc3C(=O)N([C@H](C)CO)C[C@@H]2C)cc1	1	-9	84*	0
C[C@@H]1CCCCO[C@H](CN(C)Cc2ccc(C(F)(F)F)cc2)[C@H](C)CN([C@H](C)CO)C(=O)c2cc(NC(=O)Cc3ccccc3)ccc2O1	16	23	83*	-1
Cc1ccc(S(=O)(=O)N[C@H](C(=O)OCC(=O)NC(=O)C2CCCCC2)C(C)C)cc1	-5	0	10	12*
C[C@H]1CCCCO[C@@H](CN(C)Cc2ccc(C(F)(F)F)cc2)[C@@H](C)CN([C@@H](C)CO)C(=O)c2cc(NC(=O)Cc3ccccc3)ccc2O1	13	11	82*	3
CC(C)(C)C(=O)Nc1cc2nn(-c3ccccc3)nc2cc1Cl	.	.	73.7*	.
O=[N+]([O-])c1cnc(Sc2ccncn2)s1	?	5	120*	-4
C[C@@H]1CCCCO[C@H](CN(C)Cc2ccc(C(F)(F)F)cc2)[C@@H](C)CN([C@@H](C)CO)C(=O)c2cc(NC(=O)Cc3ccccc3)ccc2O1	-2	6	85*	4
CCC1=Nc2cc(C(=O)NCc3ccco3)ccc2Sc2ccc(C)cc21	17	.	84*	.
COc1ccc(-[n+]2c(C)cc(/C=C3\Sc4ccccc4N3C)cc2C)cc1	37	-1	80*	-6
COc1cccc(CNC(=O)CSc2nc3ccc(C)cc3[nH]2)c1	-8	2	6	8.4*
CCCC1=Nc2cc(C(=O)NCCCOCC)ccc2Sc2ccccc21	.	.	99*	.
O=[N+]([O-])c1cnc(Sc2ccncn2)c([N+](=O)[O-])c1	22	-14	-2	1
CCCCNC(=O)NCC(=O)Nc1ccc(F)c(F)c1	.	.	12	.
COc1ccc(S(=O)(=O)N(C)C[C@@H]2Oc3ccc(NS(=O)(=O)c4ccccc4)cc3CC(=O)N([C@@H](C)CO)C[C@@H]2C)cc1	1	11	-5	-2
CCC1=Nc2cc(C(=O)NCCN3CCOCC3)ccc2Sc2ccc(C)cc21	6	-6	-4	-1
C/C=C/C=N/Nc1nc(-c2ccc([N+](=O)[O-])cc2)cs1	-13	.	-5	.
O=C1OC(/C(=C\Nc2ccccc2)[N+](=O)[O-])c2ccccc21 (configuration not stated)	9	9	3	-1
CCOc1ccc(C(=O)NCC(=O)N2CCN(Cc3ccccc3)CC2)cc1	0	8	6	10.0*
O=C(Cc1cccc(NC(=O)C2CCCN(C(=O)C3CC3)C2)c1)Nc1ccc(C(=O)N2CCCCC2)cc1 (configuration not stated)	-4	0	-17	-3
CC1=Nc2cc(C(=O)NCCCOC(C)C)ccc2Sc2ccc(C)cc21	59*	0	28	-3
SMILES	EWS-Fli inh	LGR2 inh	PAX8 reporter	CFTR F508del cor
CC(C)NC(=O)NCC[C@@H]1CC[C@H](NC(=O)CN(C)C)[C@@H](CO)O1	2	11	-2	0
CC1=Nc2cc(C(=O)NCC3CCCO3)ccc2Sc2ccc(Br)cc21 (configuration not stated)	55*	-11	24	13*
C[C@H]1CN([C@@H](C)CO)C(=O)c2cc(NC(=O)Cc3ccccc3)ccc2O[C@@H]1CN(C)Cc1ccc(C(F)(F)F)cc1	-1	-2	67*	-1
Cc1ccccc1NC(=O)c1sc2nc[nH]c(=O)c2c1C	.	8	.	.
Cn1c(Cl)cnc1C1CC(=O)c2cc(Cl)ccc2O1 (configuration not stated)	.	.	72.3*	.
CC1=Nc2cc(C(=O)O)ccc2Sc2ccc(Br)cc21	0	-5	15	-3
COc1ccc2nc(SCC(=O)NCc3ccc(F)cc3)[nH]c2c1	.	3	5	1
